# Like-named read-outs stand apart in the source and are kept apart here.
# Experiments:
# Design in all cases: species or system human, MV4-11 + K-562 + COLO205 + SK-N-BE2 + OVCAR-8
# [1] = tested on: MAPK10; conditions: read-out: apparent Kd, compound concentrations: 100 nM and 1000 nM (sheet 'Samples'), n = 1
# [2] = tested on: MAPK14; conditions: read-out: apparent Kd, compound concentrations: 100 nM and 1000 nM (sheet 'Samples'), n = 1
# [3] = tested on: MAPK9; conditions: read-out: apparent Kd; compound concentrations: 100 nM and 1000 nM (sheet 'Samples'), CATDS: 0.21193161628333601; n = 1
# [4] = tested on: MAPKAPK2; conditions: read-out: apparent Kd, compound concentrations: 100 nM and 1000 nM (sheet 'Samples'), n = 1
# [5] = tested on: NLK; conditions: read-out: apparent Kd; compound concentrations: 100 nM and 1000 nM (sheet 'Samples'), CATDS: 0.13689405577896799; n = 1
# [6] = tested on: NQO1; conditions: read-out: apparent Kd, n = 1
# [7] = tested on: MAPK11; conditions: read-out: apparent Kd, compound concentrations: 100 nM and 1000 nM (sheet 'Samples'), n = 1
# [8] = tested on: STK26; conditions: read-out: apparent Kd; compound concentrations: 100 nM and 1000 nM (sheet 'Samples'), CATDS: 0.44700655759470098; n = 1
# [9] = tested on: PIK3C2A; conditions: read-out: apparent Kd; compound concentrations:100 nM and 1000 nM (sheet 'Samples'); n = 1
# [10] = tested on: PIK3C3; conditions: read-out: apparent Kd, n = 1
# [11] = tested on: PIM2; conditions: read-out: apparent Kd; compound concentrations:100 nM and 1000 nM (sheet 'Samples'); n = 1
# [12] = tested on: RIOK2; conditions: read-out: apparent Kd, n = 1
# [13] = tested on: MDN1; conditions: read-out: apparent Kd; compound concentrations: 100 nM and 1000 nM (sheet 'Samples'), CATDS: 0.24349694063925101; n = 1
# [14] = tested on: TGFBR1; conditions: read-out: apparent Kd; compound concentrations: 100 nM and 1000 nM (sheet 'Samples'), CATDS: 0.25129467412206702; n = 1
# [15] = tested on: MYLK3; conditions: read-out: apparent Kd; compound concentrations: 100 nM and 1000 nM (sheet 'Samples'), CATDS: 0.35775008511520401; n = 1
# [16] = tested on: T1, T10; conditions: read-out: apparent Kd; compound concentrations: 100 nM and 1000 nM (sheet 'Samples'), CATDS: 0.30543908388735203; n = 1
# T1 construct: gene NAT10
# [17] = tested on: TTK; conditions: read-out: apparent Kd; compound concentrations: 100 nM and 1000 nM (sheet 'Samples'), CATDS: 0.34120640497056598; n = 1
# [18] = tested on: OPA1; conditions: read-out: apparent Kd; compound concentrations:100 nM and 1000 nM (sheet 'Samples'); n = 1
# [19] = tested on: PRKD1; conditions: read-out: apparent Kd; compound concentrations:100 nM and 1000 nM (sheet 'Samples'); n = 1
# [20] = compound concentrations:100 nM and 1000 nM (sheet 'Samples')
smiles,measurement,setting,value
Cn1c(=O)c(Sc2ccccc2F)cc2cnc(NC3CCOCC3)nc21 [RO4944065-000],potency estimated from few doses,[1]; CATDS: 0.25998811221784501,524 nM
same,potency estimated from few doses,[2]; CATDS: 0.14533669978761299,1580 nM
same,potency estimated from few doses,[3],732 nM
same,potency estimated from few doses,[4]; CATDS: 0.161840015907707,1230 nM
same,potency estimated from few doses,[5],1840 nM
same,potency estimated from few doses,"[6]; compound concentrations: 100 nM and 1000 nM (sheet 'Samples'), CATDS: 0.141428074132052",1690 nM
Cl.Cn1c(=O)c(Oc2ccc(F)cc2F)cc2cnc(NC(CO)CO)nc21 [RO3310123-001],potency estimated from few doses,[1]; CATDS: 0.34863308961168299,1500 nM
same,potency estimated from few doses,[2]; CATDS: 0.88366158604644096,106 nM
O=C(O)/C=C/C(=O)O.OCCCNc1nccc(-c2c(-c3ccc(F)cc3)nn3cc(C(F)(F)F)ccc23)n1 [GW569293E],potency estimated from few doses,[1]; CATDS: 0.51132000357216201,1430 nM
same,potency estimated from few doses,[2]; CATDS: 0.48917036256560797,1570 nM
Fc1ccc(Nc2nccc(-c3c(-c4ccc(Cl)cc4)nn4ncccc34)n2)cc1F [GW829058X],potency estimated from few doses,[1]; CATDS: 0.57984182911323701,726 nM
same,potency estimated from few doses,[2]; CATDS: 0.43948476052302998,1280 nM
Cc1ccc(NC(=O)c2cccc(N3CCCCC3)c2)cc1-c1ccc(C(=O)NCC2CC2)cc1 [GSK1917008A],potency estimated from few doses,[7]; CATDS: 0.21712264720535299,591 nM
same,potency estimated from few doses,[2]; CATDS: 0.45448285689505602,64.8 nM
same,potency estimated from few doses,[4]; CATDS: 0.455787440841948,64.5 nM
CN1CCN(CC#Cc2cccc(C(=O)c3cnn(-c4ccc(F)cc4)c3N)c2)CC1.Cl [RO1154309-001],potency estimated from few doses,[7]; CATDS: 0.56724832291410499,811 nM
same,potency estimated from few doses,[8],1310 nM
CN(C)CC#Cc1cccc(C(=O)c2cnn(-c3ccc(F)cc3)c2N)c1.Cl [RO1154641-001],potency estimated from few doses,[7]; CATDS: 0.57557980724534297,758 nM
same,potency estimated from few doses,[2]; CATDS: 0.44196522207196598,1300 nM
Cl.Nc1c(C(=O)c2cccc(-c3cccnc3)c2)cnn1-c1ccc(F)cc1F [RO1164194-001],potency estimated from few doses,[7]; CATDS: 0.82795584306013303,112 nM
same,potency estimated from few doses,[2]; CATDS: 0.35813974934326798,968 nM
O=c1[nH]c2nc(NC3CCOCC3)ncc2cc1Oc1ccc(F)cc1F [RO3310867-000],potency estimated from few doses,[2]; CATDS: 0.37744016768512201,9.96 nM
COCCNC(=O)c1ccc(-c2cc(C(=O)NC3CC3)cc(F)c2C)cc1 [GW868318X],potency estimated from few doses,[2]; CATDS: 0.55857087808569805,22.7 nM
Cl.Cn1c(=O)c(Oc2ccc(F)cc2F)cc2cnc(NCCS(C)(=O)=O)nc21 [RO3309294-001],potency estimated from few doses,[2]; CATDS: 1,344 nM
Cl.Cn1c(=O)c(Oc2ccccc2F)cc2cnc(NC3CCOCC3)nc21 [RO3304805-001],potency estimated from few doses,[6]; [20],1480 nM
O=C1NC(=O)C(c2ccc(Cl)cc2)=C1Nc1cccc(Cl)c1 [SB-317651],potency estimated from few doses,[9],2450 nM
same,potency estimated from few doses,[10]; [20],1570 nM
same,potency estimated from few doses,[11],1320 nM
same,potency estimated from few doses,[12]; [20],1500 nM
Nc1nc(-c2nccs2)c(-c2ccnc3ccccc23)s1 [GW693542X],potency estimated from few doses,[13],1860 nM
same,potency estimated from few doses,"[10]; compound concentrations: 100 nM and 1000 nM (sheet 'Samples'), CATDS: 0.27915457125427801",1430 nM
same,potency estimated from few doses,"[12]; compound concentrations: 100 nM and 1000 nM (sheet 'Samples'), CATDS: 0.23086501182720201",2090 nM
same,potency estimated from few doses,[14],1750 nM
COc1ccc(-c2oc3ncnc(N)c3c2-c2ccc(NC(=O)Nc3cc(C(F)(F)F)ccc3F)cc2)cc1.Cl [GW768505A],potency estimated from few doses,[15],1430 nM
same,potency estimated from few doses,[16],1970 nM
same,potency estimated from few doses,[17],1570 nM
FC(F)(F)c1ccc(-c2nn3ncccc3c2-c2ccnc(Nc3cccc(C(F)(F)F)c3)n2)cc1 [GW828205X],potency estimated from few doses,[18],1630 nM
same,potency estimated from few doses,[19],1820 nM

# From article PMC11062922 (Nature Chemical Biology, 2023)
